In PubChem BioAssay AID1159580 (chemical genetic matrix, 2015):
“And” between values parts separate entries of the source, which are not always exact repeats. Identical values can stand only once. The whole screen tested about 5,500 compounds, of which about 2,000 (36%) were called active. Not shown: some 18% with an inconclusive outcome. Rule as the data show it: active = normalized growth mostly below about 0.91 (no sharp cut-off); inconclusive = no clear call, values can overlap the other calls; inactive = mostly above about 0.92. Some of the results follow.

Assay: chemical genetic growth profiling, strain panel (AID 1159580);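 also: tested at 20 µM; growth read once vehicle control cultures reached saturation at 30 °C; 1 = growth at the plate median or of vehicle wells; lower values mean less growth of the strain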
Details: S. cerevisiae deletion strains, growth OD

Measured: normalized growth

COc1ccc2c(c1)CCC1C2CC[C@@]2(C)C1CC[C@@H]2O (some centres not stated)
0.36 (active) and 0.884 (inactive): locus YHR030C, strain SLT2, stronger effect = lower value
inactive: locus YAL021C, strain ccr4, stronger effect = lower value 0.959 | locus YAL030W, strain snc1, stronger effect = lower value 0.959 | locus YBR021W, strain FUR4, stronger effect = lower value 1.04 | locus YBR171W, strain sec66, stronger effect = lower value 0.94 | locus YBR229C, strain ROT2, stronger effect = lower value 0.982 | locus YBR231C, strain swc5, stronger effect = lower value 0.978 | locus YCR088W, strain abp1, stronger effect = lower value 0.937 | locus YDL005C, strain med2, stronger effect = lower value 0.983 | locus YDL040C, strain nat1, stronger effect = lower value 0.96 | locus YDL101C, strain DUN1, stronger effect = lower value 0.899 | locus YDL185W, strain tfp1, stronger effect = lower value 0.961 | locus YDR001C, strain nth1, stronger effect = lower value 0.965 | locus YDR069C, strain doa4, stronger effect = lower value 1.01 | locus YDR150W, strain NUM1, stronger effect = lower value 0.944 | locus YDR195W, strain ref2 0.953 | locus YDR334W, strain swr1, stronger effect = lower value 1 | locus YDR388W, stronger effect = lower value 0.936 | locus YEL037C, strain rad23, stronger effect = lower value 0.966 | locus YER016W, strain bim1, stronger effect = lower value 0.957 | locus YER111C, strain swi4, stronger effect = lower value 0.939 | locus YFR010W, strain ubp6, stronger effect = lower value 0.974 | locus YGL167C, strain pmr1, stronger effect = lower value 0.965 | locus YHR013C, strain ard1, stronger effect = lower value 1.04 | locus YHR027C, strain rpn1, stronger effect = lower value 0.977 | locus YHR079C, strain IRE1, stronger effect = lower value 0.872 | locus YHR094C, strain hxt1, stronger effect = lower value 0.951 | locus YIL073C, strain SPO22, stronger effect = lower value 0.727 | locus YJL092W, strain hpr5, stronger effect = lower value 0.934 | locus YJL115W, strain asf1, stronger effect = lower value 0.987 | locus YJL134W, strain LCB3, stronger effect = lower value 0.989 | locus YJL154C, strain vps35, stronger effect = lower value 0.986 | locus YJL168C, strain set2, stronger effect = lower value 0.943 | locus YJR066W, strain TOR1, stronger effect = lower value 0.907
active: locus YAL013W, strain DEP1, stronger effect = lower value 0.82 | locus YAL026C, strain drs2, stronger effect = lower value 0.682 | locus YBL061C, strain skt5, stronger effect = lower value 0.889 | locus YBR009C, strain hhf1, stronger effect = lower value 0.76 | locus YBR023C, strain chs3, stronger effect = lower value 0.852 | locus YBR279W, strain paf1, stronger effect = lower value 0.884 | locus YCL011C, strain gbp2, stronger effect = lower value 0.813 | locus YCL016C, strain dcc1, stronger effect = lower value 0.862 | locus YCL029C, strain bik1, stronger effect = lower value 0.884 | locus YCL061C, strain MRC1, stronger effect = lower value 0.854 | locus YCL069W, strain vba3, stronger effect = lower value 0.898 | locus YDL035C, strain GPR1, stronger effect = lower value 0.728 | locus YDL074C, strain BRE1, stronger effect = lower value 0.514 | locus YDL134C, strain PPH21, stronger effect = lower value 0.799 | locus YDL192W, strain arf1, stronger effect = lower value 0.502 | locus YDR101C, strain arx1, stronger effect = lower value 0.811 | locus YDR137W, strain rgp1, stronger effect = lower value 0.578 | locus YDR159W, strain sac3, stronger effect = lower value 0.746 | locus YDR162C, strain NBP2, stronger effect = lower value 0.405 | locus YDR297W, strain sur2, stronger effect = lower value 0.915 | locus YDR318W, strain mcm21, stronger effect = lower value 0.7 | locus YDR335W, strain msn5, stronger effect = lower value 0.872 | locus YDR392W, strain spt3, stronger effect = lower value 0.239 | locus YDR502C, strain sam2, stronger effect = lower value 0.757 | locus YEL003W, strain gim4, stronger effect = lower value 0.842 | locus YEL061C, strain CIN8 (second series), stronger effect = lower value 0.893 | locus YEL061C, strain CIN8, stronger effect = lower value 0.825 | locus YER015W, strain faa2, stronger effect = lower value 0.86 | locus YER110C, stronger effect = lower value 0.875 | locus YER155C, strain BEM2 (second series), stronger effect = lower value 0.686 | locus YER155C, strain BEM2, stronger effect = lower value 0.676 | locus YER167W, strain BCK2, stronger effect = lower value 0.653 | locus YGL078C, strain dbp3, stronger effect = lower value 0.783 | locus YGL086W, strain mad1, stronger effect = lower value 0.75 | locus YGL173C, strain kem1, stronger effect = lower value 0.885 | locus YGL227W, strain vid30, stronger effect = lower value 0.903 | locus YGL240W, strain doc1, stronger effect = lower value 0.855 | locus YGL248W, strain PDE1, stronger effect = lower value 0.844 | locus YGL253W, strain hxk2, stronger effect = lower value 0.786 | locus YGR078C, strain PAC10, stronger effect = lower value 0.659 | locus YGR135W, strain pre9, stronger effect = lower value 0.731 | locus YGR229C, strain SMI1, stronger effect = lower value 0.407 | locus YGR252W, strain gcn5, stronger effect = lower value 0.47 | locus YHR079C, strain IRE1 (second series), stronger effect = lower value 0.787 | locus YHR129C, strain ARP1, stronger effect = lower value 0.753 | locus YHR142W, strain chs7, stronger effect = lower value 0.628 | locus YHR200W, strain rpn10, stronger effect = lower value 0.817 | locus YIL066C, strain RNR3, stronger effect = lower value 0.625 | locus YIL125W, strain kgd1, stronger effect = lower value 0.822 | locus YIR030C, strain dcg1, stronger effect = lower value 0.902 | locus YJL095W, strain BCK1 (second series), stronger effect = lower value 0.833 | locus YJL095W, strain BCK1, stronger effect = lower value 0.363 and 0.882 | locus YJL129C, strain trk1, stronger effect = lower value 0.804 | locus YJL164C, strain tpk1, stronger effect = lower value 0.812 | locus YJL166W, strain qcr8, stronger effect = lower value 0.775 | locus YJL187C, strain SWE1 (second series), stronger effect = lower value 0.818 | locus YJL187C, strain SWE1, stronger effect = lower value 0.898 | locus YJR043C, strain POL32, stronger effect = lower value 0.698
